# Test results: PubChem BioAssay AID596 (National Center for Advancing Translational Sciences (NCATS), 2007)
# Out of some 71,000 compounds screened, about 1,400 (2%) were called active. Inconclusive results (about 3%) are left out. This excerpt belongs to a sample that is enriched for actives. Unmarked numbers belong to inactive results. The call rests on the fitted dose curve; in most records, active means well fitted curve in the direction sought with a large enough effect; inconclusive means small, poorly fitted or top-dose-only effect; inactive means no such curve, though single readings can be large or run the other way.
# Target: Microtubule-associated protein tau (Homo sapiens) (UniProt P10636)
# Assay: qHTS Assay for Tau Filament Binding;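 further: actives lower thioflavin S fluorescence by blocking filaments or displacing dye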
# Details: recombinant tau filaments, thioflavin S fluorescence, 15 h, filaments grown with octadecylsulfate alongside compound; series mostly up to 57.1 µM; activity change, negative = inhibition: at the top concentration
# In short: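 Assay mix: 1 uM His-tagged tau, 30 uM sodium octadecylsulfate, thioflavine S dye in HEPES/NaCl/DTT buffer. Compound is added prior to the inducer. Fluorescence after 15 h at 37 C.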
# On the % scale 0 is the no-effect control and ±100 the full control effect; potency means the concentration at half of the fitted maximal effect.
# Microtubule-associated protein tau (Homo sapiens), sequence (P10636 whole entry, looked up): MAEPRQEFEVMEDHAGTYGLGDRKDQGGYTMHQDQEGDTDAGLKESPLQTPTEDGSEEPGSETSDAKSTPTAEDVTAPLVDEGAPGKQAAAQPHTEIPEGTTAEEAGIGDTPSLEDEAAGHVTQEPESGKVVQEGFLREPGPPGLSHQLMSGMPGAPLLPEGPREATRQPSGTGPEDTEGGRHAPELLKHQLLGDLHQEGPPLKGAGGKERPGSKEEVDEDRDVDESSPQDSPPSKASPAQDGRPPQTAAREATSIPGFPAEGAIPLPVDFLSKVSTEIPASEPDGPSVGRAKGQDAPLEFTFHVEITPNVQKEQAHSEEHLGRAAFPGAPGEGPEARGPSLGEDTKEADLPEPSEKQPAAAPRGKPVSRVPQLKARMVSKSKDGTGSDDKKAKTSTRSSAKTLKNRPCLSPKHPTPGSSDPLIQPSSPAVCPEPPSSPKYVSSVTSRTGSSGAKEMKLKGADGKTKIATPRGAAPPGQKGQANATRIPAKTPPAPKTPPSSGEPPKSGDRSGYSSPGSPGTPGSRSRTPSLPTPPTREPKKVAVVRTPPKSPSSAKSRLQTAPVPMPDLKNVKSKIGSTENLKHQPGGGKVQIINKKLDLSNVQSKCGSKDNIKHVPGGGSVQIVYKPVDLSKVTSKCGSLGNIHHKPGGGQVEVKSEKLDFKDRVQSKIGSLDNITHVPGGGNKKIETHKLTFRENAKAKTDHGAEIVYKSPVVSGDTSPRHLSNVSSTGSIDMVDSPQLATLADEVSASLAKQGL
Compound,"activity change, negative = inhibition",Potency
Cc1ccc2nc(-c3ccccc3)cc(C(=O)O)c2c1,1.3%,–
CC(=O)OCC(COC(C)=O)OC(C)=O,-6.1%,–
Cc1cc(=O)oc(C)c1C(=O)Nc1cnc2ccccc2c1,288%,–
CC1(CCC(=O)OC2CCCCC2)OCCO1,-1.1% [at 11.4 µM],–
CC(C)OCCCNc1nc2c(c(=O)n(Cc3ccccc3F)c(=O)n2C)n1C,8.7%,–
Cc1cccn2c(=O)c3cc(C(=O)NCc4ccccn4)n(C)c3nc12,9.9%,–
COc1ccc(Cl)cc1S(=O)(=O)Nc1cccc(C(=O)O)c1,11.9%,–
CC(=O)Oc1ccccc1C(=O)Nc1ncc([N+](=O)[O-])s1,0.6%,–
Cc1cc(C(=O)O)ccc1[N+](=O)[O-],-1.2%,–
CCN1C(=O)c2cccc3c(N)ccc1c23,–,25.1 µM (active)
O=C(c1cnccn1)N1CCC2(CCN(Cc3cc(C(F)(F)F)cc(C(F)(F)F)c3)CC2)CC1,-9.4%,–
Cc1ccc(NC(=O)c2cc(-c3ccc(C)o3)nc3ccccc23)nc1,–,10 µM (active)
COCCn1c(=O)c(-c2cc(F)cc(F)c2)nc2cnc(N3CCNCC3)nc21,–,3.16 µM (active)
CNC(=O)C1(C)C=CC2(CCCCC2)N1C(C)=O (stereo not given),-0.4%,–
O=C(CSc1nnc(Cc2ccccc2)n1-c1ccccc1)N1CCOCC1,-4%,–
CN(C)C(=O)/N=N\C(=O)N(C)C,-7.5%,–
c1ccc2c(Nc3ccncc3)nc(-c3ccoc3)nc2c1,–,7.94 µM (active)
Cc1nn2c3cc(N4CCOCC4)ccc3nc2c2ccccc12,–,12.6 µM (active)
CCNc1ncc2ncc(=O)n(CCc3ccccc3)c2n1,13.6%,–
CCCC(C(=O)NCc1ccco1)N(C(=O)CNS(=O)(=O)c1ccccc1)C1CCCC1 (stereo not given),-19.1%,–
CCNc1ncc2ncc(=O)n(Cc3cccc(OC)c3)c2n1,2%,–
CCN(CC)S(=O)(=O)N1CCC(C(=O)NC(C)CCc2ccccc2)CC1 (stereo not given),6%,–
CCNC(=S)NCC,-11.9%,–
CCN(CC)CCN1C(=O)C(=O)/C(=C(/O)c2ccc(OC)c(OC)c2)C1c1ccccn1 (stereo not given),–,20 µM (active)
O=C(OCC(COC(=O)c1ccccc1)(COC(=O)c1ccccc1)COC(=O)c1ccccc1)c1ccccc1,2.5%,–

Compound,"activity change, negative = inhibition",Potency
FC(F)(F)c1cc(-c2ccco2)nc(N2CCOCC2)n1,4%,–
CCOc1cc(N2CCOCC2)c(OCC)cc1NC(=O)COc1cccc2cccnc12,–,25.1 µM (active)
CC(Sc1nc2ccccc2c(=O)n1Cc1ccco1)C(=O)c1ccccc1 (stereo not given),14.2%,–
O=c1c(-c2cccs2)nc2cnc(Oc3ccccc3)nc2n1-c1ccccc1,47.6%,–
Cc1ccc(Nc2cc(=O)n(C3CCCCC3)c(=O)[nH]2)cc1C,120%,–
O=C(CSc1nnc(-c2ccco2)o1)NCC(=O)c1ccccc1,-5.7%,–
CCCc1cc(=O)[nH]c(SCc2ccc(C#N)cc2)n1,2.2%,–
COc1ccc(C(=O)N/N=C2/C(=O)c3c(C)cc(C)cc3CC2(C)C)cc1,–,5.01 µM (active)
c1ccc(-c2oc3ncnc(N4CCOCC4)c3c2-c2ccccc2)cc1,1.3%,–
COCCNc1ncnc2ccc(-c3ccccc3CN(C)C)cc12,4.2%,–
CCOC(=O)CSc1nc2c(sc(=S)n2CCc2ccccc2)c(=O)n1Cc1ccco1,98.7%,–
COc1ccccc1-c1cc(NCc2cccs2)ncn1,-0.6%,–
Cc1nn(C(=O)c2ccoc2C)c(N)c1-c1ccccc1,-16.2%,–
Cc1cccc(C(=O)O)c1,0.9%,–
CC(C)Nc1nc(N(c2ccccc2)c2ccccc2)nc(-n2ccnc2)n1,5%,–
CCn1c(SCC(=O)NCC2CCCO2)nc2cc(S(=O)(=O)N3CCCCC3)ccc21 (stereo not given),0.9%,–
COc1ccc(F)cc1S(=O)(=O)Nc1ccc2c(c1)OCO2,-5.1%,–
CC(C)C[C@@H](CC(=O)N[C@@H](CCC(=O)O)CC(=O)O)NC(=O)[C@@H]1CCCC[C@H]1NC(=O)C[C@@H](NC(=O)C[C@H](CO)NC(=O)[C@@H]1CCCC[C@H]1N)C(C)C,-3.3%,–
C=CCOC(=O)COCCC(C)C,13.7%,–
COCCNc1cc(-c2c(C)noc2C)ncn1,-2.4%,–
c1ccc(CSc2nnc(-c3ccco3)c(-c3ccco3)n2)cc1,–,7.94 µM (active)
c1ccc(-c2cc(-c3nnc4sc(-c5ccccn5)nn34)[nH]n2)cc1,–,1 µM (active)
CCOc1ccc(-c2cn(S(=O)(=O)c3cccc4nsnc34)nc2N)cc1,–,25.1 µM (active)
CCCCN(CC)C(=O)CN(C)S(=O)(=O)c1cccc2nsnc12,-4.7%,–
CCOc1ccccc1C(=O)NCc1ccco1,20.9%,–
